Bioassay records: PubChem BioAssay, several laboratories
HIF-2a inh – HIF-2a reporter inhibitors, primary screen, luminescence, 786-0 RCC cells; 786-0 RCC cells HIF-2a reporter, luciferase luminescence, overnight; inhibition, % at 18.8 µM; AID 624352, 2012; actives 0.72% (n = 360,000);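 active means inhibition of the luminescence signal of 40% or more relative to plate controls, in a single-dose primary screen at 18.75 µM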
EBV LMP1 NFkB – EBV LMP1-driven NF-kappaB luciferase reporter inhibitors, primary screen, cell-based, luminescence, single point. LMP1-induced NF-kappaB luciferase reporter cells. actives 0.69% (n = 350,000). inhibition, % at 12.5 µM; in the data active means inhibition above about 41%;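 further: 0% = neutral control wells and 100% = reference inhibitor control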
Peg3 prom inh – Peg3 promoter-driven luciferase inhibitors, primary screen, cell-based, HeLa, luciferase luminescence; actives 1.7% (n = 360,000); AID 588405, 2011; inhibition, % at 20 µM; HeLa PEG-Prom luciferase reporter, overnight;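 active means inhibition of at least 50% at 20 µM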
Shn3 inh set2 – reduction of Shn3 3'UTR firefly luciferase signal, primary screen, Schnurri-3 inhibitor project, cell-based, Clone20 osteoblasts, set 2; Clone20 osteoblast Shn3 3'UTR firefly luciferase, 24 h; actives 0.52% (n = 360,000); inhibition, % at 12.5 µM;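 active means mean inhibition of at least 75% with every replicate also reaching 75%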;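 further: 0% = median of neutral control wells and 100% = pilot-screen positive control compound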
PAX8 reporter – inhibitors of PAX8-driven TPO luciferase reporter, primary screen, RMG-I cells, single concentration; inhibition, % at 12.6 µM; SteadyGlo, 24 h; actives 1.2% (n = 360,000); AID 652154, 2013;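 active means mean replicate inhibition at least 60% with every replicate also reaching 60%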;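 further: luciferase light reporting Pax8 driven TPO promoter activity; plate controls were median of neutral control wells for no effect and mitoxantrone controls for full effect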
TRPM1 prom inh – inhibitors of MITF-dependent TRPM1 promoter reporter, primary screen, cell-based, SK-MEL-5, single point, luciferase | actives 0.83% (n = 330,000) | SK-MEL-5 TRPM1 promoter luciferase, 24 h | AID 488899, 2010 | inhibition, % at 12.5 µM;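 active means mean inhibition across replicates of 60% or more, whatever share of single replicates reaches that level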
* marks the source's active call; other numbers are inactive results; ? = inconclusive; . = not tested or not shown. An excerpt weighted towards active compounds, which were near 2.8% of everything screened.

SMILES	HIF-2a inh	EBV LMP1 NFkB	Peg3 prom inh	Shn3 inh set2	PAX8 reporter	TRPM1 prom inh
C[C@H](CO)N1C[C@H](C)[C@@H](CN(C)Cc2ccc(Cl)c(Cl)c2)OCCCC[C@H](C)Oc2ccc(NS(=O)(=O)c3cccs3)cc2C1=O	.	.	.	.	71*	.
COC(=O)c1cc(=O)n(Cc2cccs2)c(=Nc2ccccc2)s1	25	-5	24	14	8	4
C#CCCc1ccccc1/C=[N+](/C)[O-]	-72	3	-20	5	21	65*
C[C@@H]1CN([C@H](C)CO)C(=O)c2c(c3ccccc3n2C)-c2ccccc2CO[C@H]1CN(C)Cc1ccc(-c2ccccc2)cc1	-15	-5	83*	1	5	.
COc1cc(/C=C2\SC(=O)N(CC(=O)Nc3ccccc3F)C2=O)cc(Cl)c1O	18	7	21	10	3	9
CC1=C(C)CC(C(=O)N2CCN(Cc3ccccc3)CC2)C(C(=O)O)C1 (centres undefined)	8	65*	-3	-3	-11	7
Cc1cccc(C)c1NC(=O)COc1ccc2c(C)c(Cc3ccccc3)c(=O)oc2c1C	16	-2	73*	8	2	13
O=C(C[C@@H]1C[C@H]2c3cc(NC(=O)C4CCOCC4)ccc3O[C@H]2[C@@H](CO)O1)NCCc1ccccc1	.	.	.	.	6	.
CN1c2ccc(-c3ccccc3)cc2[C@@H]2[C@@H](CCN2C(=O)NC2CCCC2)[C@@H]1CO	.	.	.	.	23	.
CCCCOc1ccc(C(O)C(CN2CCCCC2)c2ccccc2)cc1 (centres undefined)	5	4	-12	36	-11	-6
Cc1ccc(S(=O)(=O)Nc2ccc3c(c2)C(=O)N([C@@H](C)CO)C[C@H](C)[C@@H](CN(C)S(=O)(=O)c2ccc(Cl)cc2)OCCCC[C@@H](C)O3)cc1	.	.	.	.	57	.
C[C@H]1CCCCO[C@H](CN(C)Cc2ccc3c(c2)OCO3)[C@@H](C)CN([C@@H](C)CO)C(=O)c2cc(NC(=O)Cc3ccccc3)ccc2O1	.	.	.	.	-2	.
Cc1cccc2sc(N(CCCN(C)C)C(=O)c3ccc(C(=O)c4ccccc4)cc3)nc12	-5	2	86*	9	15	-14
O=S(=O)(c1cnc(Cl)c(Cl)c1)N1CCc2ccccc21	22	-2	42	9	-17	15
C[C@H]1CN([C@@H](C)CO)C(=O)c2cc(NC(=O)C3CCCCC3)ccc2O[C@H]1CN(C)Cc1ccccc1	.	.	.	.	5	.
O=C(NCCC1=CCCCC1)C1CCC(CNc2nc(=S)[nH]c3ccccc23)CC1 (centres undefined)	16	-2	40	54	-4	64*
C[C@H](O)C#Cc1ccc2c(c1)O[C@@H](CN(C)Cc1ccc(-c3ccccc3)cc1)[C@@H](C)CN([C@H](C)CO)S2(=O)=O	.	.	.	.	94*	.
CC(C)(C)NS(=O)(=O)c1cc(C(=O)O)ccc1Cl	13	-1	10	-18	2	-13
CC1CCCCC1NC(=O)NC(=O)CCl (centres undefined)	13	0	55*	7	-9	.
CN(Cc1ccc(F)cc1)C(=O)c1cccc(S(=O)(=O)N2CCN(Cc3ccccc3)CC2)c1	18	-23	28	-31	8	1
Cc1nonc1OCCNc1ccc([N+](=O)[O-])cc1[N+](=O)[O-]	4	6	65*	-13	11	25
C[C@H](CO)N1C[C@H](C)[C@H](CN(C)S(=O)(=O)c2ccccc2)OCCCC[C@H](C)Oc2ccc(NC(=O)Nc3ccc(C(F)(F)F)cc3)cc2C1=O	.	.	.	.	74*	.
CC1CCCCC1NC(=O)NC(=O)COC(=O)c1nccnc1N (centres undefined)	6	2	3	-5	0	-11
Cc1sc2ncnc(N3CCC(C(=O)N(C)CC(=O)Nc4ccc(Cl)c(C(F)(F)F)c4)CC3)c2c1C	9	11	64*	80	78*	7
Cc1noc2ncnc(Sc3ccc(Cl)cc3)c12	34	6	102*	-17	.	7
SMILES	HIF-2a inh	EBV LMP1 NFkB	Peg3 prom inh	Shn3 inh set2	PAX8 reporter	TRPM1 prom inh
Cc1cc(/C=C\c2ccc3cc(N(C)C)ccc3[n+]2C)c(C)n1-c1ccccc1	28	52*	64*	95*	.	101*
CCN1CCN(Cc2ccc(NC(=O)c3cc(NC(=O)c4cc(-c5ccc(OC)cc5)n[nH]4)cc(OC)c3)cc2C(F)(F)F)CC1	-32	-2	32	9	?	99*
C[C@@H]1CCCCO[C@@H](CN(C)Cc2ccc(C(F)(F)F)cc2)[C@H](C)CN([C@@H](C)CO)C(=O)c2cc(NC(=O)Nc3ccc(C(F)(F)F)cc3)ccc2O1	.	.	.	.	37	.
C[C@@H]1CCCCO[C@@H](CN(C)CC2CCCCC2)[C@H](C)CN([C@H](C)CO)C(=O)c2cc(NC(=O)Nc3ccccc3)ccc2O1	.	.	.	.	86*	.
CN(C)c1ccc2c(c1)[C@H]1C[C@H](CC(=O)NCc3ccc4c(c3)OCO4)O[C@@H](CO)[C@H]1O2	.	.	.	.	-3	.
COC(=O)C1=C(C)N(Cc2ccc(C(F)(F)F)cc2)C(=NCc2ccccc2)NC1c1cccc(F)c1 (centres undefined)	.	.	.	.	101*	.
COc1ccc(NS(=O)(=O)c2cc(NC(=O)CNC(=O)c3cccc(OC)c3)ccc2C)cc1	26	-17	13	-8	8	69*
Cc1cc(=O)n2c3c(c4c(cc13)c(CN(C)C)cc(=O)n4C)OC2	15	-10	3	-23	104*	-2
Cc1ccccc1Nc1ccc(S(=O)(=O)N2CCOCC2)cc1[N+](=O)[O-]	13	-5	59*	11	3	-1
CC(=O)OCC(=O)C1CCC2C3CC=C4CC(O)CCC4(C)C3CCC12C (centres undefined)	7	-1	21	6	-4	-2
O=C(COc1ccc2ccccc2c1)NCCNC(=O)COc1ccc2ccccc2c1	4	54*	13	8	.	14
C[C@H](CO)N1C[C@H](C)[C@H](CN(C)CC2CCCCC2)OCCCC[C@H](C)Oc2ccc(NC(=O)Nc3ccccc3)cc2C1=O	.	.	.	.	97*	.
CC(=O)Nc1ccc2c(c1)C(=O)N(C)[C@@H]1CC[C@@H](CC(=O)Nc3cn(C)nc3C)O[C@H]1CO2	.	.	.	.	4	.
CN1C(=O)c2cc(NC(=O)Cc3cccs3)ccc2OC[C@H]2O[C@@H](CC(=O)O)CC[C@@H]21	.	.	.	.	-13	.
CCN1CCN(CCCNC(=O)c2ccc3c(c2)NC(=O)/C(=C\c2cccc(C)c2)S3)CC1	8	-2	107*	9	3	102*
COc1cccc(C(=O)N2CCN(c3nc4cc(C)cc(C)c4cc3C#N)CC2)c1	-6	57*	16	3	-10	.
O=C(C[C@@H]1C=C[C@@H](NS(=O)(=O)c2ccc(F)cc2)[C@H](CO)O1)N1CCC(Cc2ccccc2)CC1	.	.	.	.	21	.
C[C@@H]1CN([C@@H](C)CO)C(=O)c2cc(C#CCN(C)C)cnc2O[C@H]1CN(C)C(=O)CCN1CCCCC1	.	.	.	.	-8	.
